Reference: PubChem BioAssay
The source made the active and inactive calls.

How the values were obtained:
[1] = binders of probe aFSTL3 on microarray, primary screen, stem cell growth factor project, biochemical, small-molecule microarray, fluorescence 635/667 (AID 1064); settings: higher = more signal;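 also: measures binding of the biotinylated anti-FSTL3 antibody to printed compounds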
[2] = binders from COS7 lysate, DM2A8 probe, primary screen, torsin A project, cell lysate, small-molecule microarray, fluorescence 635/667 (AID 1065); settings: higher = more signal, COS7 lysate expressing mutant human TOR1A
[3] = binders of probe aFGF2 on microarray, primary screen, stem cell growth factor project, biochemical, small-molecule microarray, fluorescence 635/667 (AID 1067); settings: higher = more signal;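 also: measures binding of biotinylated aFGF2 protein to printed compounds on slides; z-score merges feature fluorescence and signal-to-noise across triplicate slides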
[4] = binders of probe aFGF10 on microarray, primary screen, stem cell growth factor project, biochemical, small-molecule microarray, fluorescence 635/667 (AID 1071); settings: higher = more signal;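 also: score merges 667 nm spot intensity and signal to noise from triplicate slides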
[5] = target: Neurogenic locus notch homolog protein 2 (Homo sapiens) (UniProt Q04721); assay: Notch2 binders on small-molecule microarrays, primary screen, biochemical, small-molecule microarray, 635 nm fluorescence, stem cell growth factors (AID 1073); settings: Notch2 binding, higher = more signal
[6] = target: Pro-neuregulin-1, membrane-bound isoform (Homo sapiens) (UniProt Q02297); assay: NRG1 binders on small-molecule microarrays, primary screen, psychiatric disease protein project, biochemical, small-molecule microarray, fluorescence 635/667 (AID 1075); settings: NRG1 binding, 635 nm fluorescence, higher = more signal;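 also: score combines 667 nm spot fluorescence with signal to noise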
[7] = system: Neuregulin-1 EGF-like domain; assay: binders of neuregulin-1 EGF-like domain, primary screen, biochemical, small-molecule microarray, 635 nm fluorescence (AID 1081); settings: small-molecule microarray binding, higher = more signal;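 also: binding of the protein to compounds printed on small-molecule microarray slides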
[8] = FRG1 promoter luciferase signal modulators, primary screen, FRG1 inhibition for FSHD, cell-based, C2C12 myotubes, firefly/Renilla luciferase, luminescence (AID 1084); settings: higher = more signal, called active from +8 up or from −8 down
[9] = binders of probe aFST on microarray, primary screen, stem cell growth factor project, biochemical, small-molecule microarray, fluorescence 635/667 (AID 1086); settings: higher = more signal;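 also: score merges 667 nm fluorescence with signal-to-noise of each printed compound spot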
[10] = binders of probe aHhip on microarray, primary screen, stem cell growth factor project, biochemical, small-molecule microarray, fluorescence 635/667 (AID 1087); settings: higher = more signal;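 also: score merges spot fluorescence at 667nm with spot signal to noise ratio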
[11] = system: PRMT1 (protein arginine N-methyltransferase 1); assay: PRMT1 binders on small-molecule microarrays, primary screen, biochemical, small-molecule microarray, 635 nm fluorescence (AID 1088); settings: small-molecule microarray binding, higher = more signal;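 also: binding of Prmt1 protein to compounds spotted on small-molecule microarray slides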
[12] = yeast growth modulation, basal conditions, primary screen, YJM789 clinical isolate, OD600, 24 h (AID 1089);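 also: growth of clinical yeast isolate S. cerevisiae YJM 789 seeded 1000 cells per well; test concentration not given here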; settings: S. cerevisiae YJM789 growth, higher = more signal, called active from +8 up or from −8 down
[13] = fission yeast growth modulation, primary screen, strain 972, OD600, 24 h, no modulator (AID 1090);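 also: basal condition with compound alone and no growth modifier present; test concentration not given here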; settings: S. pombe 972 growth, higher = more signal, called active from +8 up or from −8 down
[14] = S. cerevisiae growth modulation with rapamycin, primary screen, strain BY4716, OD600, 96 h (AID 1091); settings: higher = more signal, called active from +8 up or from −8 down; also: test concentration not given here
[15] = target: Torsin-1A-interacting protein 2 (Homo sapiens) (UniProt Q8NFQ8); assay: LULL1 binders on small-molecule microarray, primary screen, cell lysate, human LULL1 lysate, 635/667 nm fluorescence (AID 1092); settings: hLULL1 lysate binding, 635 nm fluorescence, higher = more signal;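 also: probe is lysate of COS7 cells overexpressing human LULL1; score merges per-feature 667 nm fluorescence with signal-to-noise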
[16] = E. coli growth modulation, two-sided OD650, primary screen, E. coli filamentation project, strain DRC41, 24 h (AID 1093); settings: OD650, 24 h, higher = more signal, called active from +8 up or from −8 down;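 also: MC1000 strain lacking acrAB efflux and sulA so SOS filamentation is blocked; test concentration not given here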
[17] = small-molecule microarray binders of probe aLefty2, primary screen, biochemical, biotinylated probe, 635/667 nm fluorescence (AID 1094); settings: higher = more signal;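 also: score merges spot fluorescence near 667 nm with spot signal-to-noise ratio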
[18] = system: Noggin (protein binding on small-molecule microarray); assay: Noggin binders on small-molecule microarray, primary screen, biochemical, 635/667 nm fluorescence (AID 1095); settings: 635 nm fluorescence, higher = more signal;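 also: score merges 667 nm feature fluorescence with signal to noise over triplicate slides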
[19] = target: Neurogenic locus notch homolog protein 3 (Homo sapiens) (UniProt Q9UM47); assay: NOTCH3 binders on small-molecule microarray, primary screen, biochemical, 635/667 nm fluorescence (AID 1096); settings: NOTCH3 binding, 635 nm fluorescence, higher = more signal
[20] = small-molecule microarray binders of probe aEGFR, primary screen, biochemical, biotinylated probe, 635/667 nm fluorescence (AID 1097); settings: higher = more signal;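 also: probe is a biotinylated anti-EGFR antibody binding compounds printed on slides; score combines fluorescence near 667 nm and signal to noise of each spot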

Chain of Pro-neuregulin-1, membrane-bound isoform (Homo sapiens) (Q02297 whole entry, looked up, the tested form may be a part, canonical isoform): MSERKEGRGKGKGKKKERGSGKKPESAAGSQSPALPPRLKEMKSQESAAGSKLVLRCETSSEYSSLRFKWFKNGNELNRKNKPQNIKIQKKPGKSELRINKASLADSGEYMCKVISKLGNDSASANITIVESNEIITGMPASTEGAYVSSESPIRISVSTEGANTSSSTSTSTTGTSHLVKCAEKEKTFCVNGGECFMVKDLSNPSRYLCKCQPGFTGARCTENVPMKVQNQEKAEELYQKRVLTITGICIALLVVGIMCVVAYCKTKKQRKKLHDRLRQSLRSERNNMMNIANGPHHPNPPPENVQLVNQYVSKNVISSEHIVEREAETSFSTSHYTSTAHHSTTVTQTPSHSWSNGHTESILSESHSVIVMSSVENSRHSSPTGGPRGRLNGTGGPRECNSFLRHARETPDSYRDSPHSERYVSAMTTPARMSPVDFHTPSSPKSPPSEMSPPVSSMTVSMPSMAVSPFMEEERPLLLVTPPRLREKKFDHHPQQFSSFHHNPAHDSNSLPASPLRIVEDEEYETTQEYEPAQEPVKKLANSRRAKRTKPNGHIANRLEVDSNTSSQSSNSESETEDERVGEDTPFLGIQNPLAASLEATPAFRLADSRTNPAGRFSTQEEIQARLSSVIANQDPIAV
Chain of Torsin-1A-interacting protein 2 (Homo sapiens) (Q8NFQ8 whole entry, looked up): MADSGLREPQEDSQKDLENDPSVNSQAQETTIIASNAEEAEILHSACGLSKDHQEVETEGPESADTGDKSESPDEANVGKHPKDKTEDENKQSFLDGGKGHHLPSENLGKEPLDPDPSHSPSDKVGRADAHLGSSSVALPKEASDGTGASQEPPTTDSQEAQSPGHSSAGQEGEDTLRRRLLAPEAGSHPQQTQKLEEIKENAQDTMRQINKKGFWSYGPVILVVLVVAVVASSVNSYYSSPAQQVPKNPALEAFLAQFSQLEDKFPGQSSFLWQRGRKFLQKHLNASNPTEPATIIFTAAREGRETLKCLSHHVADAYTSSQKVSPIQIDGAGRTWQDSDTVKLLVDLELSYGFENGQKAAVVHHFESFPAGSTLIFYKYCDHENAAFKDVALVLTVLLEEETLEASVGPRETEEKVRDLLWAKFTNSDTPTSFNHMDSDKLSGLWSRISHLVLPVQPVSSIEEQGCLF
Chain of Neurogenic locus notch homolog protein 2 (Homo sapiens) (Q04721 whole entry, looked up, canonical isoform): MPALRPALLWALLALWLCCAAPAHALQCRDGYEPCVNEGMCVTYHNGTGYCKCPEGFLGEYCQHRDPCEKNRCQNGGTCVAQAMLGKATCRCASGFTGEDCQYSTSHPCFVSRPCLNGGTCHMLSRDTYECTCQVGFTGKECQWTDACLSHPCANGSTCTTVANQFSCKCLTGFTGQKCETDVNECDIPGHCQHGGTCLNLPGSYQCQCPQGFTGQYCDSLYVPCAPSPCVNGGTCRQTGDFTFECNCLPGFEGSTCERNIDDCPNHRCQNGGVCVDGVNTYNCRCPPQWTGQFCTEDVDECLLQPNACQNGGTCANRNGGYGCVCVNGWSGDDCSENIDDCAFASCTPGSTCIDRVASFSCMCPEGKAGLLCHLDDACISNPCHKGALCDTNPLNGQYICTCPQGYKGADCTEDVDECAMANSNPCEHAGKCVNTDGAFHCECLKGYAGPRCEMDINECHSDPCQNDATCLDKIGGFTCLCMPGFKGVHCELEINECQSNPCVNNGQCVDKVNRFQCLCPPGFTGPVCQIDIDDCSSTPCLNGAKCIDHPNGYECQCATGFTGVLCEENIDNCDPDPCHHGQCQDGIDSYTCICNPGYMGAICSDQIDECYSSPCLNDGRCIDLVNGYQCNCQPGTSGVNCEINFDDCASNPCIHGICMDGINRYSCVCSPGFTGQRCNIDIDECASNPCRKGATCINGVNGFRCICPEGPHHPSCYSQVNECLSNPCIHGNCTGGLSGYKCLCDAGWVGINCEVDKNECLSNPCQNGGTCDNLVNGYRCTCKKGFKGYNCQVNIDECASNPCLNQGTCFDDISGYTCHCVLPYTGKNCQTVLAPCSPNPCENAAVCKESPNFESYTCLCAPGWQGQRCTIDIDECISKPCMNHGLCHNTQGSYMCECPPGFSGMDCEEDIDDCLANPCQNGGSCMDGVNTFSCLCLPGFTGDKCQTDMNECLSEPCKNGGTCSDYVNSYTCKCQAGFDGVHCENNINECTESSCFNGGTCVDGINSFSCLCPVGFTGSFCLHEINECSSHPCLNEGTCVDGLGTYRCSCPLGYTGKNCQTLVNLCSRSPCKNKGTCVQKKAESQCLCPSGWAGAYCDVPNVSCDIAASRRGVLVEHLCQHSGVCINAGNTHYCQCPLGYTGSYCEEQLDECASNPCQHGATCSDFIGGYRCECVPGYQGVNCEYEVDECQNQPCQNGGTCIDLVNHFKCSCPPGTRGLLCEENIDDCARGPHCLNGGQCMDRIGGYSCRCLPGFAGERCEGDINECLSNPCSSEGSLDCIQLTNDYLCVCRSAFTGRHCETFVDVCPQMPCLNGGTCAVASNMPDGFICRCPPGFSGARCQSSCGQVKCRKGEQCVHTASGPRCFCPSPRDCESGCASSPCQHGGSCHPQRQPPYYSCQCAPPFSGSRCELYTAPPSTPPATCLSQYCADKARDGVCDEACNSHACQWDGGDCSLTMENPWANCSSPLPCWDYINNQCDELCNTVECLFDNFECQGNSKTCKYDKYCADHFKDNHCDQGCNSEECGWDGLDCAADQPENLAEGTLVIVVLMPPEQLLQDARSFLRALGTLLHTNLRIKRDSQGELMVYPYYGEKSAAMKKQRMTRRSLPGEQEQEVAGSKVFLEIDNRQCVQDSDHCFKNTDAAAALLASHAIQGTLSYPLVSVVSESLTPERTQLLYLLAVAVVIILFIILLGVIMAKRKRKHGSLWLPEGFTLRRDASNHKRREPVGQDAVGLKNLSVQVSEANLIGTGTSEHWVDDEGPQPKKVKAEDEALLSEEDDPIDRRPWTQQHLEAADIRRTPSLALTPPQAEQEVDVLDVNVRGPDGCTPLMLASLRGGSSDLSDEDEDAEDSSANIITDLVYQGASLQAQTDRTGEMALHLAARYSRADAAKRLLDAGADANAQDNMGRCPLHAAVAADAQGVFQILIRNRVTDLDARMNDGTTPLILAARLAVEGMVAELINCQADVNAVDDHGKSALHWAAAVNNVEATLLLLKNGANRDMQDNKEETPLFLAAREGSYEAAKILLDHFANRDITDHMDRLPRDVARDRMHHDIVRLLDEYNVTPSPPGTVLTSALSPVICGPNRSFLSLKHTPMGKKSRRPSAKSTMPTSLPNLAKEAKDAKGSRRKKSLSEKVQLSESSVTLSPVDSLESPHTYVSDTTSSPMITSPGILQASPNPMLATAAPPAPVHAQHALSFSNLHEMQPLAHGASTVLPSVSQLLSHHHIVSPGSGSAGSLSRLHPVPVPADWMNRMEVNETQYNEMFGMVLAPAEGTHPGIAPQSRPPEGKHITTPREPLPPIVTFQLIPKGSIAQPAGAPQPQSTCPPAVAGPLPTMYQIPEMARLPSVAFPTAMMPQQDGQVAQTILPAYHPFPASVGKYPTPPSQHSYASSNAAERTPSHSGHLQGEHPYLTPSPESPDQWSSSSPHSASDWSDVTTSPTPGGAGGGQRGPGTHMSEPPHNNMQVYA

## CC(C)[Si]1(C(C)C)O[C@@H](c2ccccc2)c2cc(-c3ccc(-c4ccc(Cl)c(Cl)c4)o3)nc(-c3ccccc3)c21
[1]
  composite z-score: -0.104
[2]
  composite z-score: 0.291
[3]
  composite z-score: -0.0953
[4]
  composite z-score: -0.0933
[5]
  composite z-score: -0.0802
[6]
  composite z-score: 0.398
[7]
  composite z-score: -0.39
[8]
  z-score: 0.97 (inactive)
[9]
  composite z-score: 0.0481
[10]
  composite z-score: -0.0645
[11]
  composite z-score: 0.985
[12]
  z-score: -0.585 (inactive)
[13]
  z-score: -0.764 (inactive)
[14]
  z-score: 0.167 (inactive)
[15]
  composite z-score: 1.22
[16]
  z-score: -1.22 (inactive)
[17]
  composite z-score: -0.0809
[18]
  composite z-score: -0.262
[19]
  composite z-score: 0.123
[20]
  composite z-score: -0.108

## COC(=O)[C@@]1(Cc2ccc(OC)cc2)[C@H]2c3cc(C(=O)N(C)C)n(Cc4ccccn4)c3C[C@H]2CN1C(=O)c1ccccc1
[1]
  composite z-score: 1.19
[2]
  composite z-score: 2.08
[3]
  composite z-score: 0.0395
[4]
  composite z-score: -0.175
[5]
  composite z-score: 1.4
[6]
  composite z-score: 2.35
[7]
  composite z-score: 0.89
[8]
  z-score: 0.0734 (inactive)
[9]
  composite z-score: 0.852
[10]
  composite z-score: 0.408
[11]
  composite z-score: -1.12
[12]
  z-score: 0.0106 (inactive)
[13]
  z-score: 0.785 (inactive)
[14]
  z-score: 0.144 (inactive)
[15]
  composite z-score: 3.08
[16]
  z-score: -0.621 (inactive)
[17]
  composite z-score: 0.282
[18]
  composite z-score: -1.12
[19]
  composite z-score: 0.0171
[20]
  composite z-score: -0.0355

## O=C(NCCN1CCOCC1)[C@@H]1c2ccccc2C(=O)N(C2CCCCC2)[C@H]1c1ccc(CO)cc1
[1]
  composite z-score: 0.64
[2]
  composite z-score: -0.324
[3]
  composite z-score: -0.0616
[4]
  composite z-score: -0.413
[5]
  composite z-score: -0.194
[6]
  composite z-score: 0.96
[7]
  composite z-score: 0.872
[8]
  z-score: -0.658 (inactive)
[9]
  composite z-score: 0.106
[10]
  composite z-score: -0.271
[11]
  composite z-score: 0.403
[12]
  z-score: -0.166 (inactive)
[13]
  z-score: -0.556 (inactive)
[14]
  z-score: 0.0989 (inactive)
[15]
  composite z-score: 2.35
[16]
  z-score: -0.0985 (inactive)
[17]
  composite z-score: -0.0042
[18]
  composite z-score: -0.562
[19]
  composite z-score: -0.565
[20]
  composite z-score: -0.2

## CC(CO)N1C(=O)[C@@H]2C3C(=O)OCCC/C=C\[C@H]3OC23C=CCN(C(C)(C)C)C(=O)[C@@H]13 (stereo not given in full)
[1]
  composite z-score: 0.104
[2]
  composite z-score: 0.733
[3]
  composite z-score: -0.0971
[4]
  composite z-score: 0.255
[5]
  composite z-score: 0.162
[6]
  composite z-score: 0.182
[7]
  composite z-score: 1.17
[8]
  z-score: -1.23 (inactive)
[9]
  composite z-score: -0.269
[10]
  composite z-score: 0.0373
[11]
  composite z-score: 0.0207
[12]
  z-score: -0.226 (inactive)
[13]
  z-score: -0.911 (inactive)
[14]
  z-score: -0.706 (inactive)
[15]
  composite z-score: 0.478
[16]
  z-score: -0.0054 (inactive)
[17]
  composite z-score: -0.216
[18]
  composite z-score: 0.0872
[19]
  composite z-score: 0.201
[20]
  composite z-score: -0.0905

## O=C(c1ccccc1)N1C(=O)[C@@]2(Cc3ccccc31)N=C(c1ccc(OCCCO)cc1)O[C@H]2c1ccccc1
[1]
  composite z-score: 0.77
[2]
  composite z-score: 0.686
[3]
  composite z-score: 0.15
[4]
  composite z-score: 0.663
[5]
  composite z-score: 1.17
[6]
  composite z-score: 1.57
[7]
  composite z-score: 1.39
[8]
  z-score: -2.91 (inactive)
[9]
  composite z-score: 1.01
[10]
  composite z-score: 0.364
[11]
  composite z-score: 1.55
[12]
  z-score: -0.26 (inactive)
[13]
  z-score: -1.23 (inactive)
[14]
  z-score: 1.74 (inactive)
[15]
  composite z-score: 2.59
[16]
  z-score: 0.0877 (inactive)
[17]
  composite z-score: 0.384
[18]
  composite z-score: 0.487
[19]
  composite z-score: 1.09
[20]
  composite z-score: 0.291
